# Screens (PubChem)
# GAA glycogen mod = qHTS Assay for Inhibitors and Activators of Human alpha-Glucosidase Cleavage of Glycogen | 300,000 tested, 0.38% active | recombinant GAA, glycogen substrate, Amplex Red glucose oxidase fluorescence | Lysosomal alpha-glucosidase (Homo sapiens), P10253 | Potency, µM (top dose mostly 76.4 µM), for the others: at the top dose activity change, negative = inhibition, hits mostly inhibitors | AID 2100, 2009;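 note: potency is the fitted concentration of half-maximal effect; 0% = full enzyme reaction and -100% = no-enzyme basal signal; the screen sought inhibitors and activators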
#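 Recombinant human enzyme (4 nM); glycogen substrate; 37 C, 40 min, pH 5.0. Readout: coupled glucose oxidase/Amplex Red fluorescence.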
# FBPA coupling cs = qHTS Assay for Inhibitors of Fructose-1,6-bisphosphate Aldolase from Giardia Lamblia: Coupling assay counterscreen; activity change, negative = inhibition, % at 58.2 µM, hits read low; 290,000 tested, 0.67% active; AID 2472, 2010; coupling enzyme system counterscreen, AmpLite Red fluorescence; in the data active = activity change below about -30%
#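 Compounds tested against the coupling enzymes alone at 57.5 uM final; readout was AmpLite Red fluorescence (525/598 nm) after 20 min at RT.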
# GAA inh = qHTS Assay for Inhibitors of Human alpha-Glucosidase as a Potential Chaperone Treatment of Pompe Disease. Lysosomal alpha-glucosidase (Homo sapiens), P10253. purified human GAA, 4-MU-alpha-glucoside fluorescence. Potency, µM (highest dose often 76.9 µM), for inactives: top-dose activity change, negative = inhibition, usual class: inhibitors. 200,000 tested, 0.005% active. AID 1466, 2008;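 note: potency is the fitted concentration of half-maximal effect; plate controls were uninhibited enzyme wells for no effect and no-enzyme background for full effect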
#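 Human enzyme at 4 nM with 400 uM 4-methylumbelliferyl-alpha-D-pyranoside, citrate/phosphate buffer pH 5.0, 0.005% Tween-20, 20 min at room temperature. Compounds up to 77 uM. 4-MU fluorescence (Ex 365/Em 440) read after NaOH/glycine stop; AC50 from Hill fit.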
# B2AR arrestin = qHTS assay of beta-arrestin-biased ligands of beta2-adrenergic receptor; Potency, µM (highest dose often 46.1 µM), without a hit: at the top dose activation, actives largely listed as activators; beta-arrestin recruitment to beta2AR, cell-based reporter; Beta-2 adrenergic receptor (Homo sapiens), P07550; 330,000 tested, 0.02% active;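 note: potency is the fitted concentration of half-maximal effect; 0% = DMSO controls and full agonism = EC100 isoproterenol or metaproterenol; nearly all actives have a fitted effect of over 65% in size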
# Target sequence (P07550 whole entry, looked up): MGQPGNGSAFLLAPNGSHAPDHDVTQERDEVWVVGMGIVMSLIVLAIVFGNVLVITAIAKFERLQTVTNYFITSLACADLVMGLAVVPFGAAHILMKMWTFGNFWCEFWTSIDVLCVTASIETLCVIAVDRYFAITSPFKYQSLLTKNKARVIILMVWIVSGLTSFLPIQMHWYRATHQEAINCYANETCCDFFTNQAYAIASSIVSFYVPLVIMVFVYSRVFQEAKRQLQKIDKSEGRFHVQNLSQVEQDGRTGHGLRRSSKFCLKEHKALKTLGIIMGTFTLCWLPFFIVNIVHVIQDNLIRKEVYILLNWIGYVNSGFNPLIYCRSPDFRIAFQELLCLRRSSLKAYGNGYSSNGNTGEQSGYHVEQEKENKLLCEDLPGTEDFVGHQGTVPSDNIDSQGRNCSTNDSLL
# aGlu spleen mod = qHTS Assay for Inhibitors and Activators of Human alpha-Glucosidase From Spleen Homogenate | 240,000 tested, 0.006% active | human spleen homogenate, 4-MU-alpha-glucoside fluorescence | Potency, µM (doses to about 79.9 µM), for the others: top-dose activity change, negative = inhibition, hits mostly inhibitors | Lysosomal alpha-glucosidase (Homo sapiens), P10253 | AID 2112, 2009;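 note: potency is the fitted concentration of half-maximal effect; 0% = enzyme with vehicle and -100% = no enzyme basal signal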
#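 Compounds were titrated against alpha-glucosidase in spleen homogenate at pH 5.0, with 1 mM 4-methylumbelliferyl substrate for 40 min at 37 C. Reactions were quenched with pH 10 NaOH/glycine and fluorescence measured.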
# Numbers without * were called inactive; ? = inconclusive; · = no result shown; [ ] = dose if it differs, or a comment. An excerpt weighted towards active compounds, which were near 0.85% of everything screened. Unless noted, calls come from the whole dose curve; as a rule, active = well fitted curve in the direction sought with a large enough effect; inconclusive = small, poorly fitted or top-dose-only effect, or another doubt; inactive = no such curve, though single readings can be large; an effect the other way counts as inactive or inconclusive. Unless noted, % is set by controls: 0 for no effect and ±100 for the full control effect.
SMILES,GAA glycogen mod,FBPA coupling cs,GAA inh,B2AR arrestin,aGlu spleen mod
OCC1CCCN(C(=S)Nc2ccc(OC(F)F)cc2)C1 (configuration not stated),11.6%,0.6,2.7%,-0.4%,-7.0%
Cc1cccc(CNc2ncnc3ccc(-c4cccc(C#N)c4)cc23)c1,·,-0.1,·,·,1.3%
Cc1cccc(N2CC(C(=O)Nc3nnc(SCC(=O)Nc4nccs4)s3)CC2=O)c1 (configuration not stated),-3.2%,-0.2,1.1%,-0.3%,5.3%
Cc1ccc(C(=O)c2c(C)oc3c2C(=O)C(=O)c2ccccc2-3)cc1,-5.1%,-79.3*,-10.3%,0.1%,2.7%
COc1ccc(/C=C/c2cc(O)cc(O[C@H]3OC(CO)C(O)C(O)C3O)c2)cc1 (some centres not stated),·,1.8,·,·,-5.7%
O=C(Nc1ccc(Cl)cc1F)c1oc(=O)c2ccccc2c1-c1ccccc1,10.7%[76.3 µM],·,·,·,·
CN=c1scc(-c2ccc(F)cc2)n1/N=C/c1ccc(O)c(O)c1,5.62µM*,-9.4,-8.9%,-0.2%,-1.3%
O[C@@H]1CCN2Cc3ccccc3N=C12,·,-6.7,·,·,6.8%
Nc1c(S(=O)(=O)c2cccs2)c2nc3ccccc3nc2n1Cc1ccccc1,-0.2%,-6.3,?,3.6%,8.6%
NC(=O)C1O[C@@H](O)[C@H](O)[C@@H](O)[C@H]1O (some centres not stated),·,0.3,·,·,2.9%
Cc1ccc(-c2cc(C(=O)N3CCN(S(=O)(=O)c4ccc(Br)s4)CC3)[nH]n2)c(C)c1,8.91µM*,·,·,·,·
O=C1Nc2ccccc2S/C1=C\C(=O)N1CCCC1,5.8%,3.5,-1.6%,0.3%,-11.3%
CCO/C=C1\C(=O)N(c2ccccc2)C(=O)c2ccccc21,2.7%,0.2,0.0%,-0.3%,-2.3%
CCOC(=O)N/N=C1/C[C@@H](O)[C@@H](O)[C@@H]2[C@@H]3C(=O)N(C[C@@H]4CCCO4)C(=O)[C@H]3CC[C@@H]12,·,1.2,·,·,-4.6%[17.4 µM]
O=C(N/N=C/C1CCCCC1)c1cc(Cl)ccc1O,35.5µM*,1.0,-18.4%,-0.1%,-4.6%
O=C(/C=C\c1ccc(O)c(O)c1)O[C@@H]1C[C@](O)(C(=O)O)C[C@@H](O)[C@@H]1O,·,-8.7,·,·,1.6%[29.1 µM]
COc1ccc(C(=O)C2CCCN(C3Cc4ccccc4C3)C2)cc1OC (configuration not stated),15.8µM*,-13.8,?,0.2%,-0.9%
Cn1c(C(=O)NCCN2CCc3ccccc3C2)cc2c(=O)n(C)c3ccccc3c21,2.4%,-30.5*,?,0.2%,-3.0%
O=c1c(O[C@@H]2O[C@H](CO)[C@@H](O)[C@H](O)[C@H]2O)c(-c2ccc(O)c(O)c2)oc2cc(O)cc(O)c12,3.55µM*,0.0,-1.4%[15.4 µM],0.3%,-9.9%
CCN(CC)C(=O)CSc1nc2cc3c(cc2c(=O)n1Cc1ccc2c(c1)OCO2)OCO3,0.5%,-0.3,-4.6%,0.6%,4.9%
c1ncc(CCCC2CCNCC2)[nH]1,·,-0.4,·,·,5.7%
Nc1ccc(C2=Nc3cccc4cccc(c34)N2)cc1,-22.6%,1.4,5.7%,0.0%,-0.8%
Cc1ccc(-c2c(C3C4C=CCCC4(C)C(=O)N3Cc3ccccc3)ccc3ccccc23)cc1 (configuration not stated),·,0.1,·,·,-1.6%
Cc1c(Br)cc(C(=O)O)c(C)c1C,1.4%,3.4,-0.6%,0.0%,-21.5%
CCCn1cnc2cc(NCc3cccc(OC)c3O)ccc21,17.6µM*,-1.0,-3.5%,-0.8%,-2.4%
CCS(=O)(=O)NCc1ccc2[nH]c3c(c2c1)CCCC3,11.7%,-44.2*,2.0%,0.1%,0.6%
CCn1c(-c2ccccc2)csc1=Nc1ccc(O)cc1,12.6µM*,0.0,-5.7%,0.2%,·
